Test results: PubChem BioAssay AID686979 (National Center for Advancing Translational Sciences (NCATS), 2013)
Values joined by “and” are separate entries in the source; they are usually repeats but may differ in a detail not shown here. Equal values may be shown once. Among all 420,000 compounds or so, about 50,000 (12%) were called active. Inconclusive results (about 26%) are left out. The list comes from a sample in which actives are over-represented; it also holds similar structures and randomly drawn compounds. A call without a number means that no potency is given here. Unmarked numbers belong to inactive results. Calls follow the shape of the dose curve; as a rule, active = well fitted inhibition curve with a large enough effect; inconclusive = small, poorly fitted or top-dose-only effect; inactive = flat fitted curve, though single readings scatter.

Experiment: qHTS for Inhibitors of human tyrosyl-DNA phosphodiesterase 1 (TDP1): qHTS in cells in presence of CPT; also: nearly all actives have a fitted effect of over 55% in size
Conditions: chicken DT40 Tdp1-/-;hTDP1 cells + 20 nM CPT, ATP luminescence, 48 h; series mostly up to 46.2 µM
Method in brief: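 Chicken DT40 Tdp1-/- cells stably complemented with human TDP1 were seeded at 400 cells/well in medium containing 20 nM camptothecin, exposed to pin-transferred compounds, and grown at 37 °C for at least 48 hr. Viability was read as ATP luminescence.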
Potency is read from the fitted curve at half-maximal effect.

Row | Compound | Potency | activity change, negative = growth inhibition
1 | O=C(c1ccco1)N1CCN(C(=S)Nc2cc(F)cc(F)c2)CC1 | inactive | –
2 | CC(C)(C)n1nnnc1C(c1ccccc1F)N1CCN(C(=O)c2ccco2)CC1 (stereo not drawn) | inactive | –
3 | COc1ccc(N2CCC(N3CCN(C)C(CCO)C3)CC2)cc1 (stereo not drawn) | inactive | –
4 | COC(=O)C(=Nc1ccccc1)/C(C(=O)C(=O)N(C)c1ccccc1)=C(\O)c1ccc(Cl)cc1 | inactive | –
5 | COc1cc2ccccc2cc1C(=O)Nc1ccc(NC(=O)c2cccs2)cc1 | 20.6 µM (active) | –
6 | Cc1ccc(C(=O)N2CCC(n3nccc3NC(=O)Nc3cccc(F)c3)CC2)cn1 | inactive | –
7 | CCOC(=O)c1cnc2c(C)cc(Cl)cc2c1NCCc1ccc(OC)c(OC)c1 | inactive | –
8 | O=c1c2ccccc2nc2n1C(CSc1ccc(Cl)cc1)CN2 (stereo not drawn) | inactive | –
9 | CC(=O)Nc1ccc(S(=O)(=O)NC2(C(F)(F)F)C(=O)NC(C)=C2C#N)cc1 (stereo not drawn) | inactive | –
10 | CCOc1ccc(OCC(=O)OC(C)C(=O)NC2CCCCC2C)cc1 (stereo not drawn) | inactive | –
11 | Cc1cc(=O)oc(C)c1C(=O)NCc1ccc(F)cc1 | inactive | –
12 | O=S(=O)(NCCCc1ccccc1)c1ccc(Br)cc1 | inactive | –
13 | C=CCn1cc(Cl)cc(C(=O)Nc2ccccc2)c1=O | inactive | –
14 | CC1CC(C)CN(CCCNC(=O)c2csc3c2CCCCC3)C1 (stereo not drawn) | inactive | –
15 | COc1ccc(CCNc2cc(N3CCN(C(=O)c4ccccc4OC)CC3)ccc2[N+](=O)[O-])cc1OC | 5.8 µM (active) | –
16 | CCC(=O)N1c2ccccc2NC2=C(C(=O)CCC2)C1c1ccco1 (stereo not drawn) | inactive | –
17 | CCOC(=O)c1c(SCC(=O)Nc2cccc(C)c2C)nc(=O)[nH]c1C | inactive | –
18 | O=C(CN1C(=O)S/C(=C\c2ccccc2F)C1=O)NCCCn1ccnc1 | inactive | –
19 | O=C(c1cnccn1)N1CCC2(CCCN(Cc3ccccc3)C2)CC1 | inactive | –
20 | COC(=O)[C@]1(S(=O)(=O)c2ccccc2)C[C@@H]2ON=C(c3ccc(OC)cc3)[C@@H]2C1 | inactive | –
21 | CN1CCN(Cc2nc3cc(NC(=O)COc4ccc([N+](=O)[O-])cc4)ccc3n2C)CC1 | inactive | –
22 | O=C(CN1CCN(c2ncc(C(F)(F)F)cc2Cl)CC1)Nc1ccc2c(c1)OCO2 | inactive | –
23 | CCOC(=O)c1ccccc1NC(=O)CSc1nc2c(sc(=S)n2CC)c(=O)[nH]1 | inactive | –
24 | O=C1C2C3C=CC(C3)C2C(=O)N1c1ncc([N+](=O)[O-])s1 (stereo not drawn) | inactive | –
25 | CC(=O)c1cccc(Nc2ccc3cc(S(=O)(=O)N4CCC(C)CC4)ccc3n2)c1 | 18.4 µM (active) | –
26 | O=[N+]([O-])c1ccc(F)cc1Oc1nc(-c2cccnc2)nc2ccccc12 | 18.4 µM (active) | –

Row | Compound | Potency | activity change, negative = growth inhibition
27 | CC1CCN(C(=O)c2ccc(S(=O)(=O)Cc3cc(F)ccc3F)c([N+](=O)[O-])c2)CC1 | 6.51 µM (active) | –
28 | Cc1ccc(C)c(OCCC(=O)OCC(=O)c2ccc3c(c2)NC(=O)CO3)c1 | inactive | –
29 | COc1ccc(-c2cc(C(F)(F)F)nc(SCC(=O)Nc3ccc4c(c3)OCO4)n2)cc1OC | inactive | –
30 | O=C(Cc1cccs1)NCc1cccc(C(F)(F)F)c1 | inactive | –
31 | COc1cccc(CNC(=O)c2cccnc2Sc2ccc(Cl)cc2)c1 | inactive | –
32 | CN(/N=C/c1ccccc1)C(=S)c1ccccc1 | inactive | –
33 | Cc1cccc(N2CCN(C(=O)/C=C/c3ccco3)CC2)c1C | 16.4 µM (active) | –
34 | CCOC(=O)N1CCC(N2CCOc3ccc(CN4CCC(O)(c5cccnc5)CC4)cc3C2)CC1 | inactive | –
35 | Cc1cc(Cl)c2oc(C(=O)N3CCC(O)(c4ccccc4)CC3)c(C)c2c1 | inactive | –
36 | Cc1ccc(-c2nn(-c3ccccc3)cc2C(=O)Nc2cccc(S(=O)(=O)N3CCOCC3)c2)cc1 | inactive | –
37 | COc1cccc(-c2cc3nc(NCc4ccccc4OC)n(C)c(=O)c3s2)c1 | 13 µM (active) | –
38 | O=C(NC1CCCC1)C(=O)c1c[nH]c2ccccc12 | inactive | –
39 | COc1ccc(-c2nc3c(s2)CCc2onc(-c4ccc(OC)cc4)c2-3)cc1 | 20.6 µM (active) | –
40 | O=C(NCCc1ccccc1)c1c[nH]c2ccc(F)cc2c1=O | inactive | –
41 | CC(=O)c1ccc(N=C2SCCCN2C(=O)C2CCCCC2)cc1 | inactive | –
42 | COc1ccc(C(=O)NCCc2ccc(S(N)(=O)=O)cc2)cc1OC | inactive | –
43 | OCCN1CCN(c2nnc(-c3ccccc3)c3ccccc23)CC1 | inactive | –
44 | Cc1cccc(OCC(=O)N(Cc2ccc(C(C)C)cc2)Cc2ccco2)c1C | 16.4 µM (active) | –
45 | CCCCCn1c(=O)[nH]c2cc(C(=O)Nc3cc(C)cc(C)c3)ccc2c1=O | 4.11 µM (active) | –
46 | COc1cc2[nH]c(O)c(C=O)c2cc1OC | inactive | –
47 | CC(=O)c1cccc(-c2cnc3c(NC=O)cc(-c4ccccc4Oc4ccccc4)cn23)c1 | 14.6 µM (active) | –
48 | Cc1ccc2c(c1)C(c1ccccc1)N(C(=O)c1ccc(F)cc1)CC(=O)N2 (stereo not drawn) | inactive | –
49 | Cc1nn(C)cc1N1C(=O)c2cccc3c(N)ccc(c23)C1=O | inactive | –
50 | C=CCNC(=S)N1CCN(CCN=Cc2c(C)[nH]n(-c3ccc([N+](=O)[O-])cc3)c2=O)CC1 | inactive | –
51 | C=CCNC(=O)CC12CC3CC(C1)CC(CC(=O)NCC=C)(C3)C2 | inactive | –
52 | COCCNc1nc(NCc2ccc(NC(C)=O)cc2)c2sccc2n1 | inactive | –

Row | Compound | Potency | activity change, negative = growth inhibition
53 | Cc1ccc(CSCCNC(=O)CN(c2ccc(F)cc2)S(C)(=O)=O)cc1 | inactive | –
54 | CCOc1ccc(N(C)S(=O)(=O)c2cnc[nH]2)cc1 | inactive | –
55 | O=C(Nc1cc(-c2nc3ccccc3o2)ccc1Cl)c1cc([N+](=O)[O-])ccc1N1CCOCC1 | inactive | –
56 | O=C(O)c1ccc(S(=O)(=O)c2ccccc2)s1 | inactive | –
57 | CC[C@@H]1CC2=C(C(=O)OC(C)(C)O2)[C@@H](CC)O1 | inactive | –
58 | CSc1ccc(/C=N\NC(=O)CC(=O)NC(C)C)cc1 | inactive | –
59 | Cc1ccc(N2C(=O)CC(Nc3cccc4ccccc34)C2=O)cc1 (stereo not drawn) | inactive | –
60 | Cc1ccccc1NC(=O)Cn1cc(C(=O)C2CC2)c2ccccc21 | inactive | –
61 | CCc1ccc2c(c1)C1(NN=C(c3ccccc3)S1)C(=O)N2 (stereo not drawn) | 2.91 µM (active) | –
62 | COc1ccc(C(=O)NCC[N+](C)(C)C)cc1 | inactive | –
63 | CCOC(=O)C1CCC(CN(Cc2ccc(OC)cc2)S(=O)(=O)c2ccc(F)c(C(=O)Nc3cc(C)ccc3C)c2)CC1 (stereo not drawn) | inactive | –
64 | C=CCc1ccccc1OCC(O)CN1CCN(CCO)CC1 (stereo not drawn) | inactive | –
65 | CCOc1ccc(NC(=O)CSc2ncnc3c2sc2ccccc23)cc1 | inactive | –
66 | CC(=O)c1ccc(-c2cnc3c(NC=O)cc(-c4cccc(NS(C)(=O)=O)c4)cn23)cc1 | 23.1 µM (active) | –
67 | O=C(NC(=S)Nc1ccc(Cl)cc1Cl)C1CC1 | 20.6 µM (active) | –
68 | CCOc1ccc(-c2cc3nc(C4CCN(C(=O)OC(C)(C)C)CC4)c(C(=O)Nc4ccc(C(=O)OC)cc4)cn3n2)cc1 | inactive | –
69 | CCCc1[nH]nc2c1C(c1ccc(OC)c(Cn3nc(C)c(Br)c3C)c1)C(C#N)=C(N)O2 (stereo not drawn) | inactive | –
70 | O=C(Nc1cc(Cl)cc(Cl)c1)c1ccc2c(c1)N(Cc1cccc(Cl)c1)C(=O)c1ccccc1S2=O (stereo not drawn) | 3.66 µM (active) | –
71 | Cc1cccc(N=Nc2c(O)[nH]c3ccc(F)cc23)c1 | inactive | –
72 | COC(=O)COc1ccc(C2NC(=O)NC(C)=C2C(=O)NCc2ccccc2)cc1OC (stereo not drawn) | inactive | –
73 | CCC(=O)N1CCc2cc(Br)cc(S(=O)(=O)NCc3ccc(Cl)cc3)c21 | inactive | –
74 | CC1CC(C)CN(CCOc2cccc3ccccc23)C1 (stereo not drawn) | inactive | –
75 | Cc1ccc(NC(=O)CCC(=O)N/N=C/c2ccco2)c(C)c1 | inactive | –
76 | O=C(CN1C(=O)NC2(CCCC2)C1=O)Nc1ccc(F)c(F)c1F | inactive | –
77 | COc1ccccc1-n1ccnc1SCC(=O)NC(C)(C)C | inactive | –
78 | O=C(COc1ccc2ccc(=O)oc2c1)NCC(O)c1ccccc1 (stereo not drawn) | inactive | –

Row | Compound | Potency | activity change, negative = growth inhibition
79 | CCCS(=O)(=O)NCc1c(C)ncc2c1CCN(C(=O)c1ccc(F)c(F)c1)C2 | – | -3.77% [at 9.04 µM]
80 | COc1ccc2c(c1)CCc1cnc(-n3ncc(C(=O)NCc4cccnc4)c3C3CC3)nc1-2 | – | -5.66% [at 9.04 µM]
81 | Cc1ccccc1CSc1nnc(-c2ccccc2)c(=O)[nH]1 | inactive | –
82 | CN(C)S(=O)(=O)c1ccc(N/C=C(\[N+](=O)[O-])S(=O)(=O)c2ccccc2)cc1 | inactive | –
83 | CCOC(=O)[C@]12CCCC=C1N(CCC1=CCCCC1)C(=O)[C@H](CC(=O)NCCCOC)C2 | 14.6 µM (active) | –
84 | NC(=O)Nc1ccc(C(=O)OCC(=O)NC2CCCc3ccccc32)cc1 (stereo not drawn) | inactive | –
85 | CCOc1ccc(S(=O)(=O)Nc2nc3cc(OC)ccc3s2)cc1 | inactive | –
86 | CC(C)[C@H](NC(=O)N1CC(=O)Nc2ccccc21)C(=O)N[C@@H](Cc1c[nH]c2ccccc12)C(=O)O | inactive | –
87 | CCCCn1c(N)c(N(CCOC)C(=O)CSCC(=O)Nc2cccc(C)c2)c(=O)[nH]c1=O | inactive | –
88 | COc1ccc(OCCCON2C(=O)c3ccccc3C2=O)cc1 | inactive | –
89 | Cc1cc(-c2ccccc2)n2nc(-c3ccccc3)cc2n1 | inactive | –
90 | COc1ccc(CC(NC(C)=O)C(=O)NC2CCN(C(=O)c3ccc(Cl)cc3)CC2)cc1 (stereo not drawn) | inactive | –
91 | O=C(CNC(=O)N1CC(=O)Nc2ccccc21)Nc1ccc(Br)cc1F | inactive | –
92 | O=S(=O)(/N=C(/Nc1ccccc1)c1ccccc1)c1cccs1 | inactive | –
93 | COCCNc1ncnc2ccc(-c3cccnc3)cc12 | 14.6 µM (active) | –
94 | O=C1CC[C@H](O)CCN1[C@H](CSc1ccc(Br)cc1)Cc1ccccc1 | 11.2 µM (active) and 14.6 µM (active) | –
95 | CC[C@]1(O)C[C@@H]2CN(CCc3c([nH]c4ccccc34)[C@@](C(=O)OC)(c3cc4c(cc3OC)N(C)[C@H]3[C@@](O)(C(=O)OC)[C@H](OC(C)=O)[C@]5(CC)C=CCN6CC[C@]43[C@@H]65)C2)C1 | 65.1 nM (active) and 47.3 nM (active) and 146 nM (active) | –
96 | CC1C(=O)N(Cc2cn(CC3CCCCC3)nn2)CCS(=O)(=O)N1Cc1ccc(-c2cccc(N(C)C)c2)cc1 (stereo not drawn) | 4.61 µM (active) | –
97 | CCOc1ccc(NC(=O)c2c(NC(=O)Cc3ccccc3)sc3c2CCC(C)C3)cc1 (stereo not drawn) | 16.4 µM (active) | –
98 | Cc1cc(C)cc(N(CC(=O)NC2CCCC2)C(=O)CCC(=O)Nc2nccs2)c1 | inactive | –
99 | O=C(NC1=NCCS1)c1ccc(Cl)s1 | inactive | –
100 | O=C(c1ccc(Br)o1)N1CCN(CCOc2ccccc2)CC1 | inactive | –
101 | O=C(CN(C(=O)CCC(=O)Nc1nccs1)c1ccc(F)cc1)NCc1ccc2c(c1)OCO2 | inactive | –
102 | Cn1nc(-c2ccccc2)c(CO)c1Sc1ccccc1 | inactive | –
103 | COc1cc(CN2CCC(n3nccc3NC(=O)CCCc3ccccc3)CC2)ccc1O | inactive | –
